Experiments:
Assay in all cases: PBM binding z-score (relative to random genomic background probes); higher = stronger binding; sequences stand for … in GC…GCGATTGACAGCGTAGAATGAAGG
[1] = tested on: RARb homodimer (NR concentration 270 nM)
Procedure, shortened: (§1)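 Ligand-free nuclear receptor dimers were applied to custom Agilent 4×180K protein-binding microarrays whose double-stranded probes carried direct-repeat seeds, single-nucleotide variants, half-site ablations and random human genomic background sequences in 34-nt variable regions. Incubation lasted 1 h. Binding z-scores were computed against the random background probes from regression-normalized fluorescence.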

[2] = tested on: RARg:RXRa (NR concentration 270 nM, RXRa partner concentration 90 nM)
Procedure, shortened: as §1

[3] = tested on: RARg homodimer (NR concentration 270 nM)
Procedure, shortened: as §1

[4] = tested on: RXRa DBDmut IVT, anti-RXR (DBD mutation: RXRa K156A/R161A, NR concentration 90 nM)
Procedure, shortened: as §1

[5] = tested on: RXRa homodimer (NR concentration 180 nM)
Procedure, shortened: as §1

[6] = tested on: THRa:RXRa (NR concentration 90 nM, RXRa partner concentration 90 nM)
Procedure, shortened: as §1

[7] = tested on: THRa homodimer (NR concentration 90 nM)
Procedure, shortened: as §1

[8] = tested on: VDR:RXRa (NR concentration 270 nM, RXRa partner concentration 90 nM)
Procedure, shortened: as §1

[9] = tested on: VDR homodimer (NR concentration 270 nM)
Procedure, shortened: as §1

Sequence | PBM binding z-score [1] | PBM binding z-score [2] | PBM binding z-score [3] | PBM binding z-score [4] | PBM binding z-score [5] | PBM binding z-score [6] | PBM binding z-score [7] | PBM binding z-score [8] | PBM binding z-score [9]
CCTAGCAGGCCAATCTGGGTCCCTCAAGGCTTGA | -0.121 | -0.601 | -0.841 | -0.491 | -0.782 | 0.746 | -0.658 | -0.831 | -0.612
CCTAGCAGGCCAGGGTTACTCAAGCATTTCGCTT | 0.0028 | -0.0642 | -0.141 | -0.596 | 0.113 | 0.382 | -0.445 | -0.412 | -0.788
TCTGCTAGGACAACGATGGTCAGCTAATCTGCTA | -0.669 | -0.181 | 0.34 | 0.112 | -0.495 | 0.316 | -0.704 | -0.784 | -0.943
AATACAGGGTAATCGTAGGCCAGAGTACGCACAG | 0.578 | 0.923 | 0.637 | -0.324 | 0.61 | 1.34 | -0.13 | 0.0104 | 0.508
CCTACTGGGCCAAAAAGGTCATTGGTGCCGATAA | 4.58 | 4.6 | 4.13 | 0.562 | 4.92 | 3.13 | 0.738 | 5.2 | 2.89
AGAATGTGGTTAAGATCAGGGAAACAGAATACAT | 0.296 | 0.287 | 0.502 | -0.315 | -0.0174 | 0.458 | -0.00414 | -0.0223 | 0.151
CGTCAAAGTTCAACTCAGGTAACGTAAAGCACGC | 4.24 | 5.85 | 6.43 | 4.55 | 5.06 | 5.03 | 1.38 | 4.45 | 4.21
ATCTCTAGGTAAAGATAGTTCAGTGATTGCAAAT | 1.2 | 0.619 | 0.722 | 0.503 | 0.395 | 0.879 | 0.445 | 1.07 | 0.789
CATACAGGGTCAGCTAGTCCAGAGTAGGGACGGC | 2.88 | 4.26 | 4.24 | 1.65 | 4.04 | 2.86 | 0.757 | 4.36 | 1.68
CCTCGGAGGACTGAAGGTCAGAGCTGTCCGCTTT | 2.67 | 2.13 | 1.87 | -0.27 | 1.46 | 1.66 | -0.417 | 0.567 | -0.325
TCTAGTTGTTCACGGAGGTCACACACGACGGGTA | 4.05 | 3.97 | 3.7 | 1.18 | 4.36 | 3.39 | 2.47 | 4.1 | 3.06
GCTCGGAGGACAAGGTCAGAGGTTTGTCCGTAGA | 3.27 | 3.12 | 3.27 | 0.666 | 2.53 | 3.07 | 1.42 | 1.81 | 1.2
CAAACTAGGTCACGAAAGGTCAAAGGCGAATGAC | 5.95 | 8.09 | 8.64 | 1.99 | 8.7 | 5.15 | 2.55 | 6.79 | 3.38
GCAGACAGGTGAAACGCAGGTAATTCAGGGTGGC | 0.413 | 0.684 | 0.304 | -0.376 | 0.614 | 1.38 | -0.381 | -0.324 | -0.586
CCTCGGAGGACAGAAGGTCAGGGCTGTCCGCTTT | 3.88 | 3.67 | 3.54 | -0.126 | 2.22 | 2.35 | 0.202 | 0.967 | 0.107
AGTCAAAGATCACTAGGTAACGTAAGATTCAGCT | -0.307 | 0.422 | 0.489 | -0.0538 | 0.356 | 0.378 | -0.116 | -0.124 | -0.051
TAGCCTACGTCATGCGGGCCAGTATAGTGTCGGC | -0.71 | -0.452 | -0.536 | -0.98 | -0.341 | -1.7 | -0.856 | -0.879 | -1.16
TTCCCAAGGTGAAGGTCGTTGATCCCTCTGTAGA | 1.87 | 1.35 | 1.04 | -0.0232 | 1.74 | 2.52 | 1.11 | 1.22 | 0.952
CAAACTAGGTCAAGGTCAAAGTCGGTTTGTGCCA | 5.13 | 6.18 | 6.97 | 3.21 | 6.34 | 4.35 | 3.74 | 5.23 | 4.46
ACTATTAGTTGACTTAGGGCAACAGATACGACGC | 0.775 | 0.939 | 1.03 | 0.406 | 0.426 | 1.48 | 0.0505 | 0.323 | 0.162
ATCGAAAGGTCGTGAGGCGAGTATACAGAAAGGC | 2.55 | 4.39 | 3.91 | 1.28 | 5.34 | 2.49 | -0.00887 | 3.18 | 0.582
GGAACGAGGGCAATCGAGTTGATAGCATGGCGAT | 0.554 | 1.14 | 1.22 | 1.84 | 0.638 | 2.64 | -0.649 | 3.11 | 1.87
CCTACTGGGCCATCAGCTCATTGATATCAACGTT | -0.431 | -0.217 | 0.0511 | -0.384 | -0.717 | -0.526 | -0.399 | -0.619 | -0.517
TCTTGTAGATCAATAGAGGTTAAGAACGTGCGCT | 1.05 | 0.792 | 0.716 | 0.923 | 1.54 | 2.33 | -0.182 | 1.27 | 0.37
CATACAGGGTCAGCTAGGCCAGGGTAGGGACGGC | 3.59 | 4.48 | 5.13 | 0.607 | 4.42 | 3.28 | 1.26 | 3.64 | 1.47
CGTCCAAGCTCAAGGTCAGTGAAAGAGACTCGAA | 3.16 | 2.55 | 3.24 | 0.755 | 1.81 | 2.87 | 1.83 | 1.18 | 1.18
